Test results: PubChem BioAssay (NCATS)
Records with an inconclusive call do not appear. Active and inactive are the calls of the source. The call rests on the fitted dose curve; in most records, active means well fitted inhibition curve with a large enough effect; inconclusive means small, poorly fitted or top-dose-only effect; inactive means no such curve, though single readings can be large or run the other way.

Target: Aldehyde dehydrogenase 1A1 (Homo sapiens) (UniProt P00352)
Test: qHTS for Inhibitors of the Aldehyde Dehydrogenase Family (ALDH1A1) Confirmatory screens (AID 2061316); further: nearly all actives have a fitted effect of over 65% in size
Settings: ALDH inhibition qHTS; series mostly up to 47.3 µM
Potency means the concentration at half of the fitted maximal effect.

Row | Structure (SMILES) | Potency
1 | COc1cccc(CNc2ccc(S(=O)(=O)Nc3cccs3)cc2)c1O | 0.634 µM (active)
2 | CN(CC(=O)Nc1ccc(N2CCOCC2)cc1)Cc1cccc2ccccc12 | 11.3 µM (active)
3 | FC(F)(F)c1ccccc1-c1nc(NCc2ccc(-c3ccc(Cl)c(Cl)c3)cc2)c2ccccc2n1 | 20.1 µM (active)
4 | O=C1c2ccccc2NC(c2ccc(-c3cccc(Cl)c3)o2)N1O (configuration not stated) | 22.5 µM (active)
5 | Cc1ccc([S+](=O)([O-])Nc2nn3c(=O)c4ccccc4nc3s2)cc1C | 12.7 µM (active)
6 | O=c1c2ccccc2nc2sc(NS(=O)(=O)c3ccc4c(c3)CCC4)nn12 | 8.96 µM (active)
7 | O=S1(=O)N=C(Oc2ccc(Br)cc2)c2ccccc21 | 12.7 µM (active)
